Several values for one entry are separate records, joined by “and”; a condition that tells them apart may be missing. Equal entries are not always repeated. Records with an inconclusive call do not appear. Activity calls are given as the source filed them. The call rests on the fitted dose curve; in most records, active means well fitted inhibition curve with a large enough effect; inconclusive means small, poorly fitted or top-dose-only effect; inactive means no such curve, though single readings can be large or run the other way.
Assay: Acumen qHTS Assay for Inhibitors of the mTORC1 Signaling Pathway in MEF (Tsc2-/-, p53-/-) Cells: Hit Validation;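 further: phospho-rpS6 Ser235/236 immunofluorescence normalized to propidium iodide cell count; nearly all actives have a fitted effect of over 65% in size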;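 on activity change, negative = inhibition: cells exposed to compound for 24 hours; plate controls were DMSO for no effect and 7.5 nM rapamycin control for full effect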
Details: Acumen imaging; activity change, negative = inhibition: at 37.3 µM (top of the series)
Potency means the concentration at half of the fitted maximal effect.

SMILES | activity change, negative = inhibition | Potency
CCc1ccc(NC(=O)C2CCCN(S(=O)(=O)c3cccc4cccnc34)C2)cc1 (stereo not given) | -7.11% | 
NC(=O)c1ccc(-c2nc(-c3ccc4c(c3)OCO4)c(-c3ccccn3)[nH]2)cc1 | -5.7% | 
Cc1ccc(NC(=O)c2nc(S(=O)(=O)Cc3cccc(C)c3)ncc2Cl)cc1 | -108% | 
CCc1ccc(NC(=O)CSc2nccn2C2CCCC2)cc1 | -3.21% | 
Cc1cc(C)c(/C=C2\C(=O)Nc3ccccc32)[nH]1 | 0.812% and 7.57% | 
COc1ccc2nc(NC(=O)c3nc(S(=O)(=O)Cc4ccccc4)ncc3Cl)sc2c1 |  | 5.85 µM (active)
CC(C)S(=O)(=O)c1oc(-c2cccs2)nc1S(=O)(=O)c1ccc(F)cc1 |  | 0.736 µM (active)
CCOc1ccc(NC(=O)CN2C(=O)C(c3ccc(Cl)cc3)=NC2(C)C)cc1 | 17.5% | 
O=C(CN(CCc1ccccc1)S(=O)(=O)c1ccccc1)NCc1ccc(Cl)cc1 | -3.71% | 
CCC(C)S(=O)(=O)c1oc(-c2ccc(F)cc2)nc1S(=O)(=O)c1ccc(F)cc1 (stereo not given) |  | 1.31 µM (active)
COc1ccc(CCN2CCC(CNC(=O)c3cnn(-c4cccc(Cl)c4)c3C3CCN(C(=O)OC(C)(C)C)CC3)CC2)cc1 |  | 6.56 µM (active)
Cc1ccc(S(=O)(=O)c2nc(-c3ccco3)oc2SC(C)c2ccccc2)cc1 (stereo not given) | -7.74% | 
Cc1ccc(C)c(S(=O)(=O)NCC(c2ccco2)S(=O)(=O)c2ccc(F)cc2)c1 (stereo not given) | -16.2% | 
COc1cc(-c2ccno2)ccc1S(=O)(=O)N1CCN(c2cc(C)ccc2C)CC1 | -45.4% | 
COc1ccc(-c2nc(CCNC(=O)c3c(F)cccc3Cl)cs2)cc1 | -0.104% | 
CCOc1cccc(C2CC(=O)Nc3cc4c(cc32)OCCO4)c1 (stereo not given) | -113% | 
CCOc1ccccc1NS(=O)(=O)c1ccc(-c2cnc(C3CC3)o2)cc1 |  | 0.464 µM (active)
Cc1cccn2c(Nc3ccccc3)c(-c3cccs3)nc12 | 26.1% | 
CC1=Nc2cc(C(=O)NC3CCCC3)ccc2Sc2ccc(Br)cc21 | -107% | 
Cc1cc(C)cc(OCC(=O)Nc2cccc(-c3nc4ccccc4[nH]3)c2)c1 | -6.64% | 
Cc1ccc(C(C)C)c(OCC(=O)Nc2cc(-c3nc4ccccc4[nH]3)ccc2C)c1 | -3.97% | 
COc1ccc(N2CC(c3nc(-c4cc(OC)c(OC)c(OC)c4)no3)CC2=O)cc1Cl (stereo not given) | 5.08% | 
CC(C)(C)C1CCc2c(sc(NC(=O)C3c4ccccc4Oc4ccccc43)c2C(N)=O)C1 (stereo not given) | -15.3% | 
COc1cc(C)ccc1OCCn1c(-c2ccc(Cl)cc2)nc2ccccc2c1=O | -1.14% | 
Cc1nn(CC(=O)NCc2ccccc2Cl)c(=O)c2cccn12 | 6.27% | 

SMILES | activity change, negative = inhibition | Potency
COc1ccc(CC(=O)Nc2sc3c(c2C(=O)Nc2cccc(C)c2)CCCCC3)cc1 |  | 4.14 µM (active)
CC(C)CCNC(=O)c1cccc(Nc2nc3ccccc3n3nnnc23)c1 | -88.5% | 
O=C(CCS(=O)(=O)c1nc(-c2cccs2)cc(C(F)(F)F)n1)Nc1cccc(O)c1 | -112% | 
CC(C)CCNc1nc(Nc2ccccc2)c2cnn(C)c2n1 | 17.1% | 
COc1ccc(Cl)cc1NC(=O)CCCS(=O)(=O)c1nc(-c2ccc(OC)c(OC)c2)cc(C(F)(F)F)n1 |  | 10.4 µM (active)
COc1ccc(-c2ccc(CCC(=O)O)n2-c2cc(Cl)ccc2O)cc1 | -7.48% | 
CC1=C(C(=O)Nc2ccc(C)cc2C)C(c2cc(Br)ccc2F)n2ncc(C(=O)Nc3ccc(C)cc3)c2N1 (stereo not given) |  | 9.27 µM (active)
CC1=C(C(=O)OC2CCCC2)C(c2ccccc2Cl)CC(=O)N1 (stereo not given) | -10.6% | 
CCOC(=O)c1sc2ccccc2c1S(=O)(=O)Nc1ccc(CC)cc1 | -9.52% | 
O=C(CC(NCc1cccnc1)C(=O)O)Nc1ccc(O)cc1 (stereo not given) | 5.37% | 
Cc1ccc(NC(=O)Nc2cccs2)c(C)c1 | -40.4% | 
COc1cccc(-c2oc3ccc(C)cc3c(=O)c2O)c1 | -44.4% | 
COc1ccc(OC)c(NC(=O)c2nnn(CC(=O)Nc3ccc(C(C)C)cc3)c2N)c1 | -27.6% | 
Cc1ccc2[nH]c(=O)c3cc(C(=O)NCCCN4CCC(C)CC4)sc3c2c1 |  | 13.1 µM (active)
Cc1ccc(-n2ncc(C(=O)NCCCN3CCc4ccccc4C3)c2C2CCN(C(=O)OC(C)(C)C)CC2)c(C)c1 | -11.4% | 
COc1ccc(Cl)cc1C1CC(=O)Nc2cc3c(cc21)OCCO3 (stereo not given) | -26.9% | 
CCCCOc1cccc(C(=O)N2CCN(CCc3ccncc3)CC2)c1 | 0.726% | 
Cc1cc(-c2ccc(S(=O)(=O)Nc3cccc(C)c3C)s2)on1 |  | 4.14 µM (active)
CCCCN1C(=O)C(O)(c2c(C)[nH]c3ccccc23)c2cc(Br)ccc21 (stereo not given) | -47% | 
Cc1cccc(OCC(=O)Nc2ccc(-c3nc4cc(C)ccc4o3)c(O)c2)c1 |  | 6.56 µM (active)
O=C(CC1(O)C(=O)N(CCc2ccccc2)c2ccc(Br)cc21)c1ccccc1O (stereo not given) |  | 6.56 µM (active)
Cc1ccccc1NC(=O)Cn1cc(C(=O)c2cccs2)c2ccccc21 | 1.72% | 
COc1ccc(OCC(=O)NCc2ccc3c(c2)CCN3C(=O)c2ccccc2)cc1 |  | 16.5 µM (active)
CN(C)c1ccc(Nc2nc3ccccc3n3nnnc23)cc1 | -10% | 
COc1ccc(N(Cc2ccccc2)C(=O)c2nc(S(C)(=O)=O)ncc2Cl)cc1 |  | 1.85 µM (active)

SMILES | activity change, negative = inhibition | Potency
Nc1nnc(SCC(=O)Nc2cccc(F)c2)s1 | 16.3% | 
COc1cc2c(cc1OC)n(CC(=O)c1ccc(F)cc1)c(=O)n1nc(CCn3nc(C)cc3C)nc21 | -5.74% | 
O=C(Cn1cc(SCc2ccccc2)c2ccccc21)N1CCCCCC1 | 15.1% | 
CCC1=Nc2cc(C(=O)NC3CCC(C)CC3)ccc2Sc2ccc(C)cc21 (stereo not given) |  | 1.47 µM (active)
Cc1ccccc1OCCn1c(=N)n(C(C)C)c2ccccc21 |  | 8.26 µM (active)
O=C(CCOc1ccccc1)N(Cc1cccnc1)c1nc2c(F)cccc2s1 |  | 11.7 µM (active)
CCOC(=O)c1c(NC(=O)c2nc(S(C)(=O)=O)ncc2Cl)sc(C(C)=O)c1C |  | 4.14 µM (active)
CCOC(=O)c1[nH]c2ccccc2c1NC(=O)c1ccccc1OCC |  | 2.93 µM (active)
CCc1ccc(NC(=O)C2CCCN(S(=O)(=O)c3c(C)noc3/C=C/N(C)C)C2)cc1 (stereo not given) | -73.7% | 
Cc1ccc(C(=O)CC2(O)C(=O)N(Cc3ccccc3)c3ccc(Br)cc32)cc1 (stereo not given) |  | 11.7 µM (active)
CCCS(=O)(=O)c1c(S(=O)(=O)CCC)c2cc(C(C)(C)C)ccn2c1C(=O)c1ccc(OC)c(OC)c1 | -5.67% | 
CCc1ccccc1NC(=O)CSCc1cnn(-c2ccccc2)c1-n1cccc1 | 14.7% | 
CCN1CCOC(=O)C1CC(=O)Nc1ccc(Br)cc1 (stereo not given) | -3.02% | 
CCOc1ccccc1NC(=O)c1cn(C2CCCC2)c(=O)c2c1c1ccccc1n2C | -10.9% | 
Cc1ccc(C)c(Cn2c3ccccc3c3cnn(CC(=O)NC(C)CCc4ccccc4)c(=O)c32)c1 (stereo not given) |  | 7.36 µM (active)
O=C(Nc1cccc(C(F)(F)F)c1)c1cnn(-c2cccc(F)c2)c1C1CCNCC1 | -13.8% | 
CCOc1ccccc1Nc1nc(-c2cccc(Cl)c2)c2c(n1)-c1ccccc1OC2 | -15.1% | 
COc1cc(Nc2nc(SCC(=O)c3ccc(Cl)c(Cl)c3)nc3ccccc23)cc(OC)c1 | -51.7% | 
NS(=O)(=O)c1cc(C(=O)O)c(NCc2ccco2)cc1Cl | 34.6% | 
CCOC(=O)c1ccc(N2C(=O)c3n[nH]c(C)c3C2c2cccc(Br)c2)cc1 (stereo not given) | 4.8% | 
CCOC(=O)c1c(NC(=O)c2cc(CC)on2)sc(C(C)=O)c1C | 12% | 
CCOc1cc(-c2nnc(SCC(=O)NCc3ccccc3)nc2-c2ccc(OC)c(OCC)c2)ccc1OC |  | 2.07 µM (active)
COc1ccc(CNCCC(c2ccc3c(c2)OCO3)c2ccccc2OC)cc1 (stereo not given) | -87.3% | 
CCS(=O)(=O)c1ccccc1C(=O)N(Cc1cccnc1)c1nc2cc(C)c(C)cc2s1 | -10% | 
O=C(Nc1ccc(Cl)cc1)c1cc(S(=O)(=O)N2CCCc3ccccc32)ccc1F | -18.3% | 

From PubChem BioAssay AID651784 (National Center for Advancing Translational Sciences (NCATS), 2012)
